# Test results reported in PubChem BioAssay (NCATS).
# “And” between values parts separate entries of the source, which are not always exact repeats. Equal values may be shown once. Records with an inconclusive call do not appear. A call without a number means that no potency is given here. The source holds several records for some structures; these can differ, active in one and inactive in another. Unmarked numbers belong to inactive results. The source made the active and inactive calls. Calls come from the whole dose curve; as a rule, active = well fitted curve in the direction sought with a large enough effect; inconclusive = small, poorly fitted or top-dose-only effect, or another doubt; inactive = no such curve, though single readings can be large; an effect the other way counts as inactive or inconclusive.
# Columns and labels:
# MKL-1 = assay: qHTS assay to identify novel small-molecules to repurpose for Merkel cell carcinoma treatment (AID 1296009); conditions: MCC and control cell lines, CellTiter-Glo viability, 72 h; series mostly up to 46 µM; note: nearly all actives have a fitted effect of over 60% in size
# How it was run: (§1)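 Cells were incubated with compound for 72 hr at 37 degree celsius before CellTiter-Glo addition. Luminescence was normalized with no-cell wells as full cytotoxicity and DMSO as baseline.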
# MKL-2 = assay: as above; conditions: MCC and control cell lines, CellTiter-Glo viability, 72 h; series mostly up to 46 µM
# How it was run: as §1
# NIH3T3 = assay: as above; conditions: MCC and control cell lines, CellTiter-Glo viability, 72 h; series mostly up to 44.8 µM
# How it was run: as §1
# UISO = assay: as above; conditions: MCC and control cell lines, CellTiter-Glo viability, 72 h; series mostly up to 46 µM
# How it was run: as §1
# WaGa = assay: as above; conditions: MCC and control cell lines, CellTiter-Glo viability, 72 h; series mostly up to 46 µM
# How it was run: as §1
# C33A = assay: Primary qHTS to identify gynecologic anti-cancer compounds using libraries of approved drugs and bioactive compounds (AID 1345084); conditions: Gynecologic cancer cell panel viability, ATPlite luminescence, 48 h; series mostly up to 57.5 µM; note: nearly all actives have a fitted effect of over 55% in size
# How it was run: (§2)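 Cells, 1,000 per well, plated 16 h, then exposed 48 h at 37 C to compounds. Viability by ATPlite luminescence after 15 min at room temperature.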
# CASKI = assay: as above; conditions: Gynecologic cancer cell panel viability, ATPlite luminescence, 48 h; series mostly up to 57.5 µM
# How it was run: as §2
# Es-2 = assay: as above; conditions: Gynecologic cancer cell panel viability, ATPlite luminescence, 48 h; series mostly up to 57.5 µM
# How it was run: as §2
# HeLa = assay: as above; conditions: Gynecologic cancer cell panel viability, ATPlite luminescence, 48 h; series mostly up to 57.5 µM
# How it was run: as §2
# Hek293T = assay: as above; conditions: Gynecologic cancer cell panel viability, ATPlite luminescence, 48 h, control line for the selectivity index; series mostly up to 57.5 µM
# How it was run: as §2
# JEG-3 = assay: as above; conditions: Gynecologic cancer cell panel viability, ATPlite luminescence, 48 h; series mostly up to 57.5 µM
# How it was run: as §2
# OV90 = assay: as above; conditions: Gynecologic cancer cell panel viability, ATPlite luminescence, 48 h; series mostly up to 57.5 µM
# How it was run: as §2
# PA-1 = assay: as above; conditions: Gynecologic cancer cell panel viability, ATPlite luminescence, 48 h; series mostly up to 57.5 µM
# How it was run: as §2
# SKOV3 = assay: as above; conditions: Gynecologic cancer cell panel viability, ATPlite luminescence, 48 h; series mostly up to 57.5 µM
# How it was run: as §2
# Tov-21-G = assay: as above; conditions: Gynecologic cancer cell panel viability, ATPlite luminescence, 48 h; series mostly up to 57.5 µM
# How it was run: as §2
# Tov112D = assay: as above; conditions: Gynecologic cancer cell panel viability, ATPlite luminescence, 48 h; series mostly up to 57.5 µM
# How it was run: as §2
# [1] = Drug repurposing screens with cells derived from glioblastoma tumor samples (AID 1345199); conditions: GBM patient neurospheres viability, ATP luminescence, 48 h; note: nearly all actives have a fitted effect of over 40% in size; note: potency is the fitted concentration of half-maximal effect
# How it was run: (§3)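 Four patient lines of CD133+ GBM neurospheres were screened at several concentrations; hits were retested in those lines plus three slower-growing GBM lines, using 48-hour treatment and ATP-based viability.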
# astro = assay: as above; conditions: viability, ATP luminescence, 48 h; series mostly up to 45.9 µM
# How it was run: as §3
# CAOV3 = assay: Primary qHTS to identify gynecologic anti-cancer compounds using libraries of approved drugs and bioactive compounds (AID 1345084); conditions: Gynecologic cancer cell panel viability, ATPlite luminescence, 48 h; series mostly up to 57.5 µM; note: nearly all actives have a fitted effect of over 55% in size
# How it was run: as §2
# [2] = at 45.9 µM (top of the series), tumour line B
# [3] = at 45.9 µM (top of the series), tumour line D
# [4] = at 46.1 µM (top of the series), tumour line C
# [5] = at 46 µM (top of the series), tumour line A
compound,measurement,setting,value
CN(C)CCOC(c1ccccc1)c1ccccc1,Potency,MKL-1,inactive
same,Potency,MKL-2,inactive
same,outcome,NIH3T3,inactive
same,Potency,UISO,inactive
same,Potency,WaGa,inactive
same,Potency,C33A,inactive
same,Potency,CASKI,inactive
same,Potency,Es-2,inactive
same,Potency,HeLa,inactive
same,Potency,Hek293T,inactive
same,Potency,JEG-3,inactive
same,Potency,OV90,inactive
same,Potency,PA-1,inactive
same,Potency,SKOV3,inactive
same,Potency,Tov-21-G,inactive
same,Potency,Tov112D,inactive
same,"activity, negative = cell killing",[1]; [2],0.893%
same,"activity, negative = cell killing",[1]; [3],1.4%
same,"activity, negative = cell killing",[1]; [4],1.73% and -22.4%
same,Potency,[1]; tumour line A,22.4 µM (active) and 12.6 µM (active)
O=C(CCCN1CCC(O)(c2ccc(Cl)cc2)CC1)c1ccc(F)cc1,Potency,MKL-1,inactive
same,Potency,MKL-2,inactive
same,outcome,NIH3T3,inactive
same,Potency,UISO,inactive
same,Potency,WaGa,inactive
same,Potency,C33A,inactive
same,Potency,CASKI,inactive
same,Potency,Es-2,inactive
same,Potency,HeLa,inactive
same,Potency,Hek293T,inactive
same,Potency,JEG-3,inactive
same,Potency,Tov112D,inactive
same,"activity, negative = cell killing",[1]; [4],-10.7%
same,Potency,[1]; tumour line A,11.2 µM (active)
same,Potency,[1]; tumour line D,15.8 µM (active)
NC12CC3CC(CC(C3)C1)C2,Potency,MKL-1,inactive
same,Potency,MKL-2,inactive
same,outcome,NIH3T3,inactive
same,Potency,UISO,inactive
same,Potency,WaGa,inactive
same,Potency,C33A,inactive
same,Potency,CASKI,inactive
same,Potency,Es-2,inactive
same,Potency,HeLa,inactive
same,Potency,Hek293T,inactive
same,Potency,JEG-3,inactive
same,Potency,OV90,inactive
same,Potency,PA-1,inactive
same,Potency,SKOV3,inactive
same,Potency,Tov-21-G,inactive
same,Potency,Tov112D,inactive
same,"activity, negative = cell killing",[1]; [2],-22.3%
same,"activity, negative = cell killing",[1]; [5],14.4%
same,"activity, negative = cell killing",[1]; [4],2.2%
same,Potency,astro,inactive
Cn1ccc2cc3c(cc21)CCN3C(=O)Nc1cccnc1,Potency,MKL-1,inactive
same,Potency,MKL-2,inactive
same,outcome,NIH3T3,inactive
same,Potency,UISO,inactive
same,Potency,WaGa,inactive
same,Potency,C33A,inactive
same,Potency,CASKI,inactive
same,Potency,Es-2,inactive
same,Potency,HeLa,inactive
same,Potency,Hek293T,inactive
same,Potency,JEG-3,inactive
same,Potency,OV90,inactive
same,Potency,PA-1,inactive
same,Potency,SKOV3,inactive
same,Potency,Tov-21-G,inactive
same,Potency,Tov112D,inactive
NCCc1cnc[nH]1,Potency,MKL-1,inactive
same,Potency,MKL-2,inactive
same,outcome,NIH3T3,inactive
same,Potency,UISO,inactive
same,Potency,WaGa,inactive
same,Potency,C33A,inactive
same,Potency,CASKI,inactive
same,Potency,Es-2,inactive
same,Potency,HeLa,inactive
same,Potency,Hek293T,inactive
same,Potency,JEG-3,inactive
same,Potency,OV90,inactive
same,Potency,PA-1,inactive
same,Potency,SKOV3,inactive
same,Potency,Tov-21-G,inactive
same,Potency,Tov112D,inactive
same,"activity, negative = cell killing",[1]; [2],27.7%
same,"activity, negative = cell killing",[1]; [3],2.11%
same,"activity, negative = cell killing",[1]; [4],0.797%
same,Potency,astro,inactive
NCCS(=O)(=O)O,Potency,MKL-1,inactive
same,Potency,MKL-2,inactive
same,outcome,NIH3T3,inactive
same,Potency,UISO,inactive
same,Potency,WaGa,inactive
same,Potency,C33A,inactive
same,Potency,CASKI,inactive
same,Potency,Es-2,inactive
same,Potency,HeLa,inactive
same,Potency,Hek293T,inactive
same,Potency,JEG-3,inactive
same,Potency,OV90,inactive
same,Potency,PA-1,inactive
same,Potency,SKOV3,inactive
same,Potency,Tov-21-G,inactive
same,Potency,Tov112D,inactive
same,"activity, negative = cell killing",[1]; [2],-27.3%
same,"activity, negative = cell killing",[1]; [3],-0.425%
same,"activity, negative = cell killing",[1]; [5],17.9%
same,"activity, negative = cell killing",[1]; [4],-20.3%
same,Potency,astro,inactive
CC[N+](CC)(CC)CCOc1cccc(OCC[N+](CC)(CC)CC)c1OCC[N+](CC)(CC)CC,Potency,MKL-1,inactive
same,Potency,MKL-2,inactive
same,outcome,NIH3T3,inactive
same,Potency,UISO,inactive
same,Potency,WaGa,inactive
same,Potency,C33A,inactive
same,Potency,CASKI,inactive
same,Potency,Es-2,inactive
same,Potency,HeLa,inactive
same,Potency,Hek293T,inactive
same,Potency,JEG-3,inactive
same,Potency,OV90,inactive
same,Potency,PA-1,inactive
same,Potency,SKOV3,inactive
same,Potency,Tov-21-G,inactive
same,Potency,Tov112D,inactive
same,"activity, negative = cell killing",[1]; [2],-15.6%
same,"activity, negative = cell killing",[1]; [3],-21.5%
same,"activity, negative = cell killing",[1]; [5],-28%
same,"activity, negative = cell killing",[1]; [4],-0.854%
same,Potency,astro,inactive
CC(C)(Oc1ccc(C2CC2(Cl)Cl)cc1)C(=O)O (configuration not stated),Potency,MKL-1,inactive
same,Potency,MKL-2,inactive
same,outcome,NIH3T3,inactive
same,Potency,UISO,inactive
same,Potency,WaGa,inactive
same,Potency,C33A,inactive
same,Potency,CAOV3,inactive
same,Potency,CASKI,inactive
same,Potency,Es-2,inactive
same,Potency,HeLa,inactive
same,Potency,Hek293T,inactive
same,Potency,JEG-3,inactive
same,Potency,OV90,inactive
same,Potency,PA-1,inactive
same,Potency,SKOV3,inactive
same,Potency,Tov-21-G,inactive
same,Potency,Tov112D,inactive
same,"activity, negative = cell killing",[1]; [2],-9.51%
same,"activity, negative = cell killing",[1]; [3],-16.1%
same,"activity, negative = cell killing",[1]; [5],-29.3%
same,"activity, negative = cell killing",[1]; [4],6.66%
same,Potency,astro,inactive
CC(=O)OCC(CCn1cnc2cnc(N)nc21)COC(C)=O,Potency,MKL-1,inactive
same,Potency,MKL-2,inactive
same,outcome,NIH3T3,inactive
same,Potency,UISO,inactive
same,Potency,WaGa,inactive
same,Potency,C33A,inactive
same,Potency,CASKI,inactive
same,Potency,Es-2,inactive
same,Potency,HeLa,inactive
same,Potency,Hek293T,inactive
same,Potency,JEG-3,inactive
same,Potency,OV90,inactive
same,Potency,PA-1,inactive
same,Potency,SKOV3,inactive
same,Potency,Tov-21-G,inactive
same,Potency,Tov112D,inactive
same,"activity, negative = cell killing",[1]; [2],-16.1%
same,"activity, negative = cell killing",[1]; [3],-3.4%
same,"activity, negative = cell killing",[1]; [5],-17.2%
same,"activity, negative = cell killing",[1]; [4],-0.294%
same,Potency,astro,inactive
NC(=O)OCC(COC(N)=O)c1ccccc1,Potency,MKL-1,inactive
same,Potency,MKL-2,inactive
same,outcome,NIH3T3,inactive
same,Potency,UISO,inactive
same,Potency,WaGa,inactive
same,Potency,C33A,inactive
same,Potency,CASKI,inactive
same,Potency,Es-2,inactive
same,Potency,HeLa,inactive
same,Potency,Hek293T,inactive
same,Potency,JEG-3,inactive
same,Potency,OV90,inactive
same,Potency,PA-1,inactive
same,Potency,SKOV3,inactive
same,Potency,Tov-21-G,inactive
same,Potency,Tov112D,inactive
same,"activity, negative = cell killing",[1]; [2],2.73%
same,"activity, negative = cell killing",[1]; [3],-0.95%
same,"activity, negative = cell killing",[1]; [5],-11.1%
same,"activity, negative = cell killing",[1]; [4],48.2%
same,Potency,astro,inactive
Cc1cc(C(C)(C)C)c(O)c(C)c1CC1=NCCN1,Potency,MKL-1,inactive
same,Potency,MKL-2,inactive
same,outcome,NIH3T3,inactive
same,Potency,UISO,inactive
same,Potency,WaGa,inactive
same,Potency,C33A,inactive
same,Potency,CASKI,inactive
same,Potency,Es-2,inactive
same,Potency,HeLa,inactive
same,Potency,Hek293T,inactive
same,Potency,JEG-3,inactive
same,Potency,OV90,inactive
same,Potency,PA-1,inactive
same,Potency,SKOV3,inactive
same,Potency,Tov-21-G,inactive
same,Potency,Tov112D,inactive
same,"activity, negative = cell killing",[1]; [2],-18.7%
same,"activity, negative = cell killing",[1]; [3],-26.9%
same,"activity, negative = cell killing",[1]; [4],5.76%
same,Potency,astro,inactive
